Results: PubChem BioAssay AID1347171 (National Center for Advancing Translational Sciences (NCATS), 2019)
Records with an inconclusive call do not appear. A number with no mark means an inactive call. Activity calls are given as the source filed them. The call rests on the fitted dose curve; in most records, active means well fitted inhibition curve with a large enough effect; inconclusive means small, poorly fitted or top-dose-only effect; inactive means no such curve, though single readings can be large or run the other way.

Test: Orthogonal mCherry assay for qRT-PCR qHTS of selected Zika virus inhibitors
Settings: Vero cells, ZIKV-mCherry infection imaging, 48-72 h; series mostly up to 32.6 µM; activity change, negative = inhibition: at the top concentration
Text: Description: Assay Submitters (PI): Avindra Nath, Ph.D., National Institute of Neurological Disorders and Stroke (NINDS), Bethesda, MD Radhakrishnan Padmanabhan, Ph.D., Georgetown University (GU), Washington D.C. Zika Virus causes congenital defects, including microcephaly and is associated with Guillain-Barre syndrome, eningoencephalitis and myelitis in infected adult. […] Using a target-based approach, we hope to establish a screening paradigm to uncover novel, cell-active NS2B-NS3 protease (Zika Virus) specific inhibitors from NCATS' collection of small molecules using qHTS. […] Four assay panel was created to identify potential Zika Virus inhibitors. Namely, (1) GU unlinked NS2B-NS3 AMC tagged protease qHTS, (2) GU unlinked NS2B-NS3 Rhodamine tagged protease qHTS, (3) NINDS linked NS2B-NS3 AMC tagged protease qHTS, (4) NINDS linked NS2B-NS3 Rhodamine tagged protease qHTS. Inhibitors of the Zika virus primary screens are confirmed using qRT-PCR secondary assays, mCherry orthogonal assay, and Vero cells viability counterscreen. Early Translation Branch (ETB) National Center for Advancing Translational Sciences (NCATS), Rockville, MD National Institute of Health (NIH), Bethesda, Maryland
384 well ZIKV-mCherry Assay: We have developed a new orthogonal imaging assay in 384-well plate format, which uses recombinant virus ZIKV-mCherry in Vero cells. Briefly, 30 microL of Vero cells derived from a green monkey cell line, were dispensed by Multidrop Dispenser into a clear solid bottom black 384 well plate (ultracarrier, Perkin Elmer LifeSciences) at a concentration of 5,000 cells per well. […] The TIFFs were quantitated using the canned Multi Target Analysis protocol (GE Investigator Workstation software v3.7.2). […] A recombinant Zika viral infection was monitored in the Cy5 channel (cells) using a 2 microm collar dilation from the nuclear bitmap. mCherry objects with an average nuclear RFU intensity above 450 (3 stdev above mean negative control wells) were considered "mcherry positive" and data was analyzed by percent infection rate.

Row | Structure (SMILES) | Potency | activity change, negative = inhibition [%]
1 | CC(=O)c1c(O)c(C)c(O)c(Cc2c(O)c3c(c(C(=O)/C=C/c4ccccc4)c2O)OC(C)(C)C=C3)c1O | 11.2 µM (active) | 
2 | CC(C)=CCC[C@]1(C)C=Cc2c(O)c3c(c(CC=C(C)C)c2O1)O[C@]12C(=C[C@@H]4CC1C(C)(C)O[C@@]2(C/C=C(/C)C(=O)O)C4=O)C3=O | 3.55 µM (active) | 
3 | O=C1OC(c2ccc(O)c(S(=O)(=O)O)c2)(c2ccc(O)c(S(=O)(=O)O)c2)c2c(Br)c(Br)c(Br)c(Br)c21 |  | -37.8
